Some of the results follow. Calls of active or inactive are those of the source.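 How the source made its calls: active means activation of at least 7% in one or more replicates; inactive means the rest.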

The nature of this assay: alpha-DG glycosylation enhancers, retest, confirmation, single concentration, Pro5-aDG cells (AID 651671).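 Further: cells exposed to compound for two days before detection; 0% = DMSO-treated Pro5 cells and 100% = DMSO-treated B10-LARGE cells.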 The conditions noted are these: IIH6 AlphaLISA, hits give high values, screened at 10 µM (by protocol), scaled to LARGE-overexpressing B10 cells as 100%. Background: Bead proximity is the source of the signal in Alpha formats.
`COc1ccccc1C1SCCN1C(=O)c1ccc([N+](=O)[O-])cc1` (configuration not stated): the activation is -0.592% (inactive). Consider `CC(C)C(=O)NCC(c1cccs1)S(=O)(=O)c1ccc(F)cc1` (configuration not stated), for which the activation is 0.3% (inactive).

As for `CCOc1ccccc1Nc1nnc(SCC(=O)NCC2CCCO2)s1` (configuration not stated), the activation is 0.625% (inactive). As for `CN(C)CCCNC(=O)/C=C/c1ccc(OCc2c(F)cccc2Cl)cc1`, the activation was 8.53% (active).

Turning to `CC(C)c1cc(Cn2c3ccccc3c(=O)n2C(C)Cn2cc(C3CC3)nn2)on1` (configuration not stated), the activation was 0.475% (inactive).

As to `Cc1cc(C)c2[nH]c(=O)c(CN(Cc3ccccc3)C(=S)NCCCN(C)C)cc2c1`, the activation is 1.74% (inactive). As for `Nc1scc[n+]1Cc1cccc2cccnc12`, the activation was -0.533% (inactive). For `O=C(c1ccc(N2CCCC2=O)cc1)N1CCN(c2ccc(C(F)(F)F)cc2[N+](=O)[O-])CC1`, the activation was 1.5% (inactive).

On to `CCn1cc(CN2CCC(C(=O)Nc3cccc(-c4cccc(Cl)c4)c3)CC2)c(C)n1`, for which the activation is 9.24% (active). For `CN1CCN(S(=O)(=O)c2cccc(C(=O)Nc3sccc3C#N)c2)CC1`, the activation was 42% (active). Turning to `CCCn1c(=N)n(CC(=O)c2ccc(Cl)c(Cl)c2)c2ccccc21`, the activation is 11% (active). As for `CCc1ccccc1S(=O)(=O)Cc1ccc(C(=O)NCCc2ccccc2)o1`, the activation is -0.875% (inactive). On to `CN(Cc1ccccc1)CC(O)COc1ccc(CNCc2cc3ccccc3s2)cc1` (configuration not stated), for which the activation was 0.15% (inactive). As to `O=c1ccc2cc(S(=O)(=O)N3CCN(c4ccccc4)CC3)ccc2o1`, the activation is -0.742% (inactive). Turning to `O=C(NC(c1ccc(-c2ccccc2)cc1)c1cnccn1)C1CCN(CCOc2ccc(Cl)cc2Cl)CC1` (configuration not stated), the activation was 3.11% (inactive). The value for `CC(=O)Oc1cccc(N2C(=O)C3CC=C(Cl)CC3C2=O)c1` (configuration not stated) was 0.562% (inactive). `Cc1cccc(CN2CCC(CNC(=O)Nc3ccc(F)c(Cl)c3)CC2)c1`: the activation was 11% (active). The value for `OC[C@@H]1CN(Cc2ccc(-c3ccccc3)cc2)C[C@H](n2cnc3c(NC4CCCC4)ncnc32)O1` was 4.21% (inactive); that for `COc1ccc(NC(=O)CSc2nnc(-c3ccccc3F)n2C2CC2)cc1S(N)(=O)=O` was -0.758% (inactive); that for `CC(C)OC(=O)CN1C(=O)C(=O)c2ccccc21` was 8.05% (active). The value for `Cc1ccc(NC(=O)CN(C)CC(=O)Nc2cccc(F)c2)cc1[N+](=O)[O-]` was 1.48% (inactive). Regarding `COc1cc(CNCCN(C)C)ccc1OCc1c(F)cccc1Cl`, the activation is 6.71% (active). Consider `COc1cccc(C(=O)Nc2nnc(S(=O)(=O)N3CCCCC3)s2)c1`, for which the activation is -0.562% (inactive).

In the case of `CCOC(=O)C1(CCOC)CCN(Cc2cc3ccccc3s2)CC1`, the activation was -0.438% (inactive). Turning to `Cc1ccc(NC(=O)c2ccc(Oc3ncccn3)cc2)cc1`, the activation is -0.983% (inactive).

As for `COc1ccccc1N1CCN(C(=O)c2cc(-c3ccc(Br)cc3)on2)CC1`, the activation was -0.683% (inactive). Take `CCOc1ccc(OCC(=O)Nc2c3c(nn2C(C)(C)C)CS(=O)(=O)C3)cc1`: the activation is 0.637% (inactive).

Source of the values: PubChem BioAssay AID651671 (Sanford-Burnham Center for Chemical Genomics, 2012).
